The source of these data is ChEMBL document CHEMBL3988442, “University of Dundee, Small-Polar-MMV Screening Library” (2021).

For some of these results: Potency and affinity values are given separately.

Common to all, as to design: scale not given: direction of the effect not stated beside the values
Assay [1] deals with Protein translocase subunit SecA (Escherichia coli (strain K12)) (UniProt P10408). As to the kind of experiment: Assay to Identify E. coli SecA ATPase Inhibitors. The class given is functional. As to conditions: 30 µM.
Assay [2] addresses T1, Ubiquitin-activating enzyme e1, putative (Leishmania donovani (strain BPK282A1)) (UniProt E9BSI1).
T1 sequence (whole entry): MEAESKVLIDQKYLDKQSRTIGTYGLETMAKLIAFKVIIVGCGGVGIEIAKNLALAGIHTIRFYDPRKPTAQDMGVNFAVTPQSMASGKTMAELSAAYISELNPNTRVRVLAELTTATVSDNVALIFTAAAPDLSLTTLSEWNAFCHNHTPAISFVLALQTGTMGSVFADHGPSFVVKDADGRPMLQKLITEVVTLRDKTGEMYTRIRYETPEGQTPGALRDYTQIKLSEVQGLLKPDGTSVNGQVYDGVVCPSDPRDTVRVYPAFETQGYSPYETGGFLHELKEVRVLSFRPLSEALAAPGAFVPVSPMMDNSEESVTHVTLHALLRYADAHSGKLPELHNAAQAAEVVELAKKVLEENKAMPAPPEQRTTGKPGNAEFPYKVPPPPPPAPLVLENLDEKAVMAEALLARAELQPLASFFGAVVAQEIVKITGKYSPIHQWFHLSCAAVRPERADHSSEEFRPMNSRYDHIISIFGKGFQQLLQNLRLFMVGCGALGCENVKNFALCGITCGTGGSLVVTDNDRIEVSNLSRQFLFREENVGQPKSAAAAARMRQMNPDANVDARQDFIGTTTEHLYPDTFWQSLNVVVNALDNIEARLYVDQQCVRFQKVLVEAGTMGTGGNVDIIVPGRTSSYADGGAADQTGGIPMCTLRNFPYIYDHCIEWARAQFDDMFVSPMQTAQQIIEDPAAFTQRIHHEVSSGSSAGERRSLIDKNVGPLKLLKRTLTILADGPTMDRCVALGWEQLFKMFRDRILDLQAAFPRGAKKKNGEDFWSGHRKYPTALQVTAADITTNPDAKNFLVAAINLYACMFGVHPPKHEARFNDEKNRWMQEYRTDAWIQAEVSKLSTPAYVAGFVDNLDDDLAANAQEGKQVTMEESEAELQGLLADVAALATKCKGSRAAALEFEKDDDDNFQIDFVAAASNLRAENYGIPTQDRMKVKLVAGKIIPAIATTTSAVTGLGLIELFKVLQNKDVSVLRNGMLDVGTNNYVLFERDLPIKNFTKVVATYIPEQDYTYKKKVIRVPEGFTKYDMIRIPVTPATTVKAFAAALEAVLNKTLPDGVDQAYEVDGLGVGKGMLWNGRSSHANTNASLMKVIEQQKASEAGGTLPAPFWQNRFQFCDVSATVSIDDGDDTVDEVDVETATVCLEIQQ
As to the kind of experiment: Leishmania donovani Ubiquitin Activating Enzyme (LdE1). The class given is functional. As to conditions: 30 µM.

The target of assay [3] is AMP-activated protein kinase, AMPK (Homo sapiens) (UniProt P54646+O43741+P54619+Q9UGJ0+Q9Y478+Q13131+Q9UGI9). As to the kind of experiment: AMP-dependent Kinase enzyme assay. An in vitro enzyme assay that detects ADP turnover that is directly proportional to AMPK activity. This uses naive AMPK that is activated during the assay with MK-8722. In kind it is functional. As to conditions: 30 µM.

Assay [4] deals with Sialic acid-binding Ig-like lectin 9 (Homo sapiens) (UniProt Q9Y336). As to the kind of experiment: Hs-Siglec9 ALPHAscreen SOP 20170721. As to conditions: 10 µM.
In the next assay the test system is Trypanosoma cruzi. As to the kind of experiment: Trypanosoma cruzi phosphomannomutase and mannose-1-phosphate guanylyltransferase assay. The class given is functional. The settings on record: 10 µM.
The target of assay [5] is T2, Arginase-2, mitochondrial (Homo sapiens) (UniProt P78540).
T2 sequence (whole entry): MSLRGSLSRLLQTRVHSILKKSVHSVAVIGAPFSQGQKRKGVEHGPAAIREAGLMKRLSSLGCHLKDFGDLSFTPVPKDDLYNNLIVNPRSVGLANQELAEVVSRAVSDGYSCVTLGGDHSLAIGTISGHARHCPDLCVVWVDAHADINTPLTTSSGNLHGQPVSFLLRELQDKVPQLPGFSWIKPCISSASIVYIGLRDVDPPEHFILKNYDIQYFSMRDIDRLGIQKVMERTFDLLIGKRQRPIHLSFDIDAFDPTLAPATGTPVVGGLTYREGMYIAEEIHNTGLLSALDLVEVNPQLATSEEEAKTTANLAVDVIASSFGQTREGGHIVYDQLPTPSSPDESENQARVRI
The assay is described as follows: in vitro enzyme assay to detect the production of urea directly proportional to the activity of Arginase II. Note: in the data most compounds retested in dose-response had high values. In kind it is functional. The settings on record: 33.3 µM.

Assay [6] has as its target T3, Proteasome subunit beta (Trypanosoma cruzi) (UniProt O96673).
T3 sequence (whole entry): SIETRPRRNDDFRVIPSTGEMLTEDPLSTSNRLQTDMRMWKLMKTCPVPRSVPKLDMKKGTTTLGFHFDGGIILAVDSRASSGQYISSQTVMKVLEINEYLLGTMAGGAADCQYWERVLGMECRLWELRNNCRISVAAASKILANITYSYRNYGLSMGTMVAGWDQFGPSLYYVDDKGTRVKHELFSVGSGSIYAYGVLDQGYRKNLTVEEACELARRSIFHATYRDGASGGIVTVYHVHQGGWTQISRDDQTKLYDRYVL
The assay is described as follows: Trypanosoma cruzi proteasome chymotrypsin-like activity (TcProtChymo) assay. Note: in the data most compounds retested in dose-response had high values. As to conditions: 9.37 µM. In kind it is functional.

For a further assay, the species on record is Homo sapiens. As to the kind of experiment: To identify inhibition of the IFN signalling (Jak-Stat) pathway via expression of an eGFP reporter gene under the control of an IFN-stimulated response element (ISRE) containing MxA promoter. The settings on record: 30 µM. In kind it is functional. Background: In a reporter assay the amount or activity of a reporter protein is the signal.

For assay [7], the target named is T4, Tyrosyl-tRNA synthetase, putative (Trypanosoma cruzi (strain CL Brener)) (UniProt Q4DSP6).
T4 sequence (whole entry): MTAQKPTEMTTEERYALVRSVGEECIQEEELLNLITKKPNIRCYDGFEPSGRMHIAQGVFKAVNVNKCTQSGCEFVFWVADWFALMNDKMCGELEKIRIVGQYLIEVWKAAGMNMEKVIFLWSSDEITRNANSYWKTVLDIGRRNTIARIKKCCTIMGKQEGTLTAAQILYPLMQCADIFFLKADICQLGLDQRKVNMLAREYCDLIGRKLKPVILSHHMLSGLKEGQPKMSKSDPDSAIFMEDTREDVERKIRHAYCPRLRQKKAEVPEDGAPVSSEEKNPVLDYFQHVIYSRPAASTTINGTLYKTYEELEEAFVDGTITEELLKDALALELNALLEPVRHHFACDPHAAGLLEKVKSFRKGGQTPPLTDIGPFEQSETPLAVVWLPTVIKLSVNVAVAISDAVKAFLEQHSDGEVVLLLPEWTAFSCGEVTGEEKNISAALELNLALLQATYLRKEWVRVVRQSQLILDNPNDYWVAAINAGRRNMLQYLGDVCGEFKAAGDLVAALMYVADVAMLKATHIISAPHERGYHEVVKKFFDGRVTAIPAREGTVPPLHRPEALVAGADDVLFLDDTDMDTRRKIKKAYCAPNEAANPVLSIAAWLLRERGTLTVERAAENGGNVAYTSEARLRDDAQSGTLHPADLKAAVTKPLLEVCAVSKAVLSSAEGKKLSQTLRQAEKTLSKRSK
The assay is described as follows: Trypanosoma cruzi tyrosyl tRNA synthetase (TcYRS) _High Tyrosine SOP. Note: in the data most compounds retested in dose-response had high values. In kind it is functional. As to conditions: 30 µM.

Assay [8] has as its target T4, Tyrosyl-tRNA synthetase, putative (Trypanosoma cruzi (strain CL Brener)). The assay is described as follows: Trypanosoma cruzi tyrosyl tRNA synthetase (TcYRS) SOP. In kind it is functional. As to conditions: 30 µM.
Assay [9] concerns the target Chromo domain-containing protein 1 (Saccharomyces cerevisiae (strain ATCC 204508 / S288c) (Baker's yeast)) (UniProt P32657). As to the kind of experiment: ScCHD-1 Enzyme Inhibition Assay. Note: in the data most compounds retested in dose-response had high values. In kind it is functional. As to conditions: 30 µM.

Sequence of Protein translocase subunit SecA (Escherichia coli (strain K12)) (P10408 whole entry): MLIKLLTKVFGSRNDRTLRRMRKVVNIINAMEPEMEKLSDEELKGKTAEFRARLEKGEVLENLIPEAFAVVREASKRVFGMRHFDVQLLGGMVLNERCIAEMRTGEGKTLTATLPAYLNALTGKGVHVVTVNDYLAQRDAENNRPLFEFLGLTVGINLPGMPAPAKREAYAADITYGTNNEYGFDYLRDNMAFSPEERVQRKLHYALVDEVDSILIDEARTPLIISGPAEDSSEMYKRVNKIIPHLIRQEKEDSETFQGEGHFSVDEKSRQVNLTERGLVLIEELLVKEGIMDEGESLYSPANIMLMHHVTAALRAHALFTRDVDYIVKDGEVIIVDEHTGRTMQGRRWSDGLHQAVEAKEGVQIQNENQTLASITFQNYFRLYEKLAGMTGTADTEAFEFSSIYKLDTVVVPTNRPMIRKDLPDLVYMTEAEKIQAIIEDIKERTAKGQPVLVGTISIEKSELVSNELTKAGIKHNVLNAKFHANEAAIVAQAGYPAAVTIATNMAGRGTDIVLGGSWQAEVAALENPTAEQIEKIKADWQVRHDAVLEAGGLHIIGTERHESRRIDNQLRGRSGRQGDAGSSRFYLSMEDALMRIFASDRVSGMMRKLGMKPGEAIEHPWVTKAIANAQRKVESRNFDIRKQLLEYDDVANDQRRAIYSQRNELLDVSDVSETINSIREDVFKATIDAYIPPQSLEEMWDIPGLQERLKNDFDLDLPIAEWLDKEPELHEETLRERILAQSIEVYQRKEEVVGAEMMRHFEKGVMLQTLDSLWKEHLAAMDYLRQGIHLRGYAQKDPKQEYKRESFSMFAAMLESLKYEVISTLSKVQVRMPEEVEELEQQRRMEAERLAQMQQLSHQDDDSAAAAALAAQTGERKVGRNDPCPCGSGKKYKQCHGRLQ
Sequence of Sialic acid-binding Ig-like lectin 9 (Homo sapiens) (Q9Y336 whole entry): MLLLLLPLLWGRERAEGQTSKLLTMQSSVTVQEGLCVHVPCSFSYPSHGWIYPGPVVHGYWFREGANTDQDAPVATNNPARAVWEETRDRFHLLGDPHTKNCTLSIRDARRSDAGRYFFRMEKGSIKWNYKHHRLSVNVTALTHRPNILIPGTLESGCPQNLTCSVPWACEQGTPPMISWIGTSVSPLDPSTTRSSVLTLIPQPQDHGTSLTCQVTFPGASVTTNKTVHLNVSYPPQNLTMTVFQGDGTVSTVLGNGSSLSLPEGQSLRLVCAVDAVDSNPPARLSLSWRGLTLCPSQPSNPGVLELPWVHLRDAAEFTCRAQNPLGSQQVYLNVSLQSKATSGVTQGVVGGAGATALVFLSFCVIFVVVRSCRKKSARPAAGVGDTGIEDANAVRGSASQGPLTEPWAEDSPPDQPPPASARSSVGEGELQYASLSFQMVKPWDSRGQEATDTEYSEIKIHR
Sequence of Chromo domain-containing protein 1 (Saccharomyces cerevisiae (strain ATCC 204508 / S288c) (Baker's yeast)) (P32657 whole entry, the tested form may be a part): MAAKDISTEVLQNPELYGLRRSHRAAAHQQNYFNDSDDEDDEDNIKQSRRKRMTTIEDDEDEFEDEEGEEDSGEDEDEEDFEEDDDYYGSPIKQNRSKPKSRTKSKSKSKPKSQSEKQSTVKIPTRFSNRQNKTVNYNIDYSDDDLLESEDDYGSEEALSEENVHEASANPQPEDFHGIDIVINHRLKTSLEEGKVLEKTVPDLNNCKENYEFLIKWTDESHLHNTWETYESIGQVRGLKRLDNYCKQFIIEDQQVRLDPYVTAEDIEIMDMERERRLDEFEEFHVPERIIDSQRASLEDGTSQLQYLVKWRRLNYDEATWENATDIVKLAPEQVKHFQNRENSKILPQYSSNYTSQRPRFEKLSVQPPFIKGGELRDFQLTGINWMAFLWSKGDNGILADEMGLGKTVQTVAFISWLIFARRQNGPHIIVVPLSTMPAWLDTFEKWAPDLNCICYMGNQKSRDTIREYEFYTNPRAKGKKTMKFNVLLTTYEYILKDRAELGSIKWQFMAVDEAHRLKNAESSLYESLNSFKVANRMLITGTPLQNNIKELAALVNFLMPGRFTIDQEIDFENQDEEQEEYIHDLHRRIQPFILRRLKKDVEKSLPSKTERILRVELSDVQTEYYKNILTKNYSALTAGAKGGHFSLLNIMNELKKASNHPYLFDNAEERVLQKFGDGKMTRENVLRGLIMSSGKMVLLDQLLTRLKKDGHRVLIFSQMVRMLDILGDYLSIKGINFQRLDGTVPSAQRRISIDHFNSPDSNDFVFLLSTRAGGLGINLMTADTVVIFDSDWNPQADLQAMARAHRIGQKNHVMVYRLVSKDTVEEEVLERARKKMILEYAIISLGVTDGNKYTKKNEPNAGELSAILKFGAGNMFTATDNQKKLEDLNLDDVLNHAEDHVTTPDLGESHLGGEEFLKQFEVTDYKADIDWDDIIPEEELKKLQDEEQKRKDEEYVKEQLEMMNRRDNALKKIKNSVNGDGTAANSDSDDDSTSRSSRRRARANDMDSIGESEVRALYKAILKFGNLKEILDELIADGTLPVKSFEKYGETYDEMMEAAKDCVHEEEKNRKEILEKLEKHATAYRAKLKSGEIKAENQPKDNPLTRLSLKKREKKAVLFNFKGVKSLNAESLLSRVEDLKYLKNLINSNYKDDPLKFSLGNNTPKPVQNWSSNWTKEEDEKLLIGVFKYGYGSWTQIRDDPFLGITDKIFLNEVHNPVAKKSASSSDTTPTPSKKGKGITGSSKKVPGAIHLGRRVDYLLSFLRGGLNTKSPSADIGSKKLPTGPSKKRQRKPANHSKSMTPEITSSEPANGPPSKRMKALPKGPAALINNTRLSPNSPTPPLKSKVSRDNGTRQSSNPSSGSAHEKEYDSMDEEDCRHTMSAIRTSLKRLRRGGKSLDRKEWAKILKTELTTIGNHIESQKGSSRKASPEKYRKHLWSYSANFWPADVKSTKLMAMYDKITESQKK

As to `O=C(Nc1cccnc1)N1CCC(n2ccc(C(F)(F)F)n2)CC1`, the Percent Effect in assay [1] was -7.93%; in [2] it was 8.22%; in [3] it was -4.95%; in assay [4], 13%; in the assay with Trypanosoma cruzi, 3.72%; in assay [5], -0.909%. Further, the Percent Effect was 10.5% in assay [6]; 2.75% in the assay listed under Homo sapiens; 1.07% in assay [7]; 10% in assay [8]; -5.84% in assay [9].
For `O=C(CN1CCCCC1Cn1cncn1)NCc1ccccn1` (stereo unspecified), the Percent Effect in [1] is -0.608%; in [2] it was 2.53%; in assay [3] it was -4.5%; in assay [4] it was -1.76%; with Trypanosoma cruzi, -5%; in assay [5], 5.32%. For the same compound, the Percent Effect in assay [6] was -6.31%; in the assay listed under Homo sapiens, 11%; in assay [7], 4.43%; in assay [8] it was 3.8%; in assay [9], -4.29%.
For `CN(C(=O)CCNC(=O)NC1CCCCC1)c1ccccc1`, the Percent Effect was -3.57% in assay [1]; 21.1% in assay [2]; -2.45% in assay [3]; -10.2% in assay [4]; 3.21% in the assay with Trypanosoma cruzi; -1.18% in assay [5]. In addition, the Percent Effect in [6] is 14.3%; in the assay listed under Homo sapiens it was 8.02%; in assay [7] it was 3.19%; in assay [8], 13%; in assay [9], -0.404%.
On to `CCC(O)CNC(=O)C1(N(C)Cc2ccccc2)Cc2ccccc2C1` (stereo unspecified), for which the Percent Effect is -4.2% in assay [1]; 2.67% in [2]; 3.26% in [3]; -1.75% in assay [4]; -2.63% with Trypanosoma cruzi; 3.12% in [5]. Also, the Percent Effect was 8.72% in [6]; -26.6% in the assay listed under Homo sapiens; 1.64% in assay [7]; 8.64% in assay [8]; -5.97% in assay [9].
As for `COc1ccc(-c2cc(C3CCCCCN3S(=O)(=O)N(C)C)on2)cc1` (stereo unspecified), the Percent Effect is -2.23% in [1]; -14.9% in assay [2]; 6.56% in assay [3]; -4.82% in [4]; 4.54% in the assay with Trypanosoma cruzi; -1.16% in [5]. Further, the Percent Effect in assay [6] was 14.3%; in the assay filed under Homo sapiens, 12.8%; in [7] it was -50.5%; in assay [8], -66.2%; in [9] it was -12.7%.
As for `Cc1nc(C2CCCN(C(=O)c3ccc(N4CCCC4)nc3)C2)no1` (stereo unspecified), the Percent Effect was -3.94% in [1]; 3.8% in assay [2]; 7.78% in [3]; 4.58% in assay [4]; 3.18% with Trypanosoma cruzi; -8.39% in assay [5]. Besides, the Percent Effect in assay [6] is 1.37%; in the assay listed under Homo sapiens, 13.9%; in [7], 4.17%; in assay [8], 12.7%; in assay [9], -26.5%.
For the compound `O=C1CC(c2ccncc2)c2c(c(C(=O)O)cn2-c2ccc(F)cc2)N1` (stereo unspecified), the Percent Effect in assay [1] is -3.81%; in assay [2] it was 12%; in assay [3], -34.9%; in [4], -1.44%; with Trypanosoma cruzi, -3.14%; in [5] it was -3.35%. For the same compound, the Percent Effect in [6] was 13.7%; in the assay filed under Homo sapiens it was 4.82%; in [7], 8.47%; in assay [8] it was 15.4%; in [9], -5.97%.
`CCCNC(=O)CN1CCC(C(=O)Nc2cnn(CC)c2)CC1`: the Percent Effect is -4.73% in [1]; 18.4% in assay [2]; -9.54% in assay [3]; -8.7% in assay [4]; -5.13% in the assay with Trypanosoma cruzi; 3.24% in [5]. Besides, the Percent Effect was 3.98% in [6]; 7.34% in the assay listed under Homo sapiens; 6.4% in assay [7]; 18.5% in assay [8]; -3.68% in [9].
As to `COc1cc(CNC(=O)NCCCF)cc(Br)c1OC`, the Percent Effect in assay [1] is -5.95%; in assay [2], -2.67%; in assay [3] it was 3.23%; in [4] it was -1.26%; in the assay on Trypanosoma cruzi it was -2.24%; in assay [5], 0%. Further, the Percent Effect in [6] is -0.174%; in the assay listed under Homo sapiens it was 25.5%; in assay [7], 1.64%; in [8] it was 1.24%; in assay [9], 1.39%.
In the case of `Cn1cc(CN2C[C@@H]3COC[C@]3(COc3ccc(C#N)cn3)C2)cn1`, the Percent Effect in assay [1] is -0.614%; in [2], 5.48%; in assay [3], -2.34%; in assay [4], 6.07%; in the assay on Trypanosoma cruzi, -1.98%; in [5], 1.2%. Besides, the Percent Effect in assay [6] was 11.4%; in the assay listed under Homo sapiens, 13.4%; in [7], 8.33%; in assay [8], 11.1%; in [9] it was -0.913%.
`CC(=O)N(C)c1nc(CN2CCCCC2Cn2cncn2)cs1` (stereo unspecified): the Percent Effect in [1] is -8.24%; in [2], 7.79%; in assay [3], -1%; in assay [4], 0.729%; in the assay with Trypanosoma cruzi, -5.99%; in [5], -1.42%. Moreover, the Percent Effect in assay [6] was 7.43%; in the assay listed under Homo sapiens, 27.8%; in assay [7] it was 5.83%; in [8] it was 7.32%; in [9], -6.12%.
